Hit rate of the full screen: of about 5,500 compounds, about 2,000 (36%) were called active. Another 18% or so got no clear call; they are omitted. Rule as the data show it: active = normalized growth mostly below about 0.91 (no sharp cut-off); inconclusive = no clear call, values can overlap the other calls; inactive = mostly above about 0.92. The list shows a part of the results.
Experiment: chemical genetic growth profiling, strain panel (AID 1159580);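 also: tested at 20 µM; growth read once vehicle control cultures reached saturation at 30 °C; 1 = growth at the plate median or of vehicle wells; lower values mean less growth of the strain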
Details: growth OD

Measured: normalized growth

CSc1nc(N)nc(C(C)(C)C)n1
inactive: S. cerevisiae deletion strains, locus YAL013W, strain DEP1, hits give low values 1.01 | S. cerevisiae deletion strains, locus YBR229C, strain ROT2, hits give low values 1 | S. cerevisiae deletion strains, locus YCL061C, strain MRC1, hits give low values 0.993 | S. cerevisiae deletion strains, locus YDL101C, strain DUN1, hits give low values 0.976 | S. cerevisiae deletion strains, locus YDL134C, strain PPH21, hits give low values 1.01 | S. cerevisiae deletion strains, locus YDR150W, strain NUM1, hits give low values 0.978 | S. cerevisiae deletion strains, locus YEL061C, strain CIN8, hits give low values 1.02 | S. cerevisiae deletion strains, locus YGR078C, strain PAC10, hits give low values 1.01 | S. cerevisiae deletion strains, locus YHR030C, strain SLT2, hits give low values 0.974 | S. cerevisiae deletion strains, locus YHR087W, strain rtc3, hits give low values 1 | S. cerevisiae deletion strains, locus YJL187C, strain SWE1, hits give low values 1.02 | S. cerevisiae deletion strains, locus YJR043C, strain POL32, hits give low values 1.01 | S. cerevisiae deletion strains, locus YJR075W, strain HOC1, hits give low values 0.978 | S. cerevisiae deletion strains, locus YLR039C, strain RIC1, hits give low values 1.01 | S. cerevisiae deletion strains, locus YLR058C, strain SHM2 (second series), hits give low values 1.02 | S. cerevisiae deletion strains, locus YLR085C, strain ARP6, hits give low values 1.03 | S. cerevisiae deletion strains, locus YLR262C, strain YPT6, hits give low values 1.01 | S. cerevisiae deletion strains, locus YML094W, strain GIM5, hits give low values 0.981 | S. cerevisiae deletion strains, locus YMR219W, strain ESC1, hits give low values 1.02 | S. cerevisiae deletion strains, locus YMR263W, strain SAP30, hits give low values 0.991 | S. cerevisiae deletion strains, locus YNL128W, strain TEP1, hits give low values 1.02 | S. cerevisiae deletion strains, locus YNL153C, strain GIM3, hits give low values 0.982 | S. cerevisiae deletion strains, locus YNL298W, strain CLA4 (second series), hits give low values 1.03 | S. cerevisiae deletion strains, locus YNL322C, strain KRE1, hits give low values 1 | S. cerevisiae deletion strains, locus YNR030W, strain Alg12, hits give low values 1 | S. cerevisiae deletion strains, locus YOL006C, strain TOP1, hits give low values 0.968 | S. cerevisiae deletion strains, locus YPL055C, strain LGE1, hits give low values 0.989 | S. cerevisiae deletion strains, locus YPL241C, strain CIN2, hits give low values 1.11 | S. cerevisiae deletion strains, locus YPR135W, strain CTF4, hits give low values 0.951 | S. cerevisiae strains, strain wild type, hits give low values 1.02
